Sampled rows, rich in hits. Any-hit rate of the full collection: about 8.7%.
G9a inh: qHTS Assay for Inhibitors of Histone Lysine Methyltransferase G9a; 350,000 tested, 8.8% active; G9a H3K9 monomethylation, AlphaScreen, 2 h; Potency, µM (titrated, usually from 102 µM), hits mostly inhibitors; AID 504332, 2011; further: nearly all actives have a fitted effect of over 75% in size
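G9a (20 nM) was preincubated 15 min with compound, then reacted 2 h at room temperature with 500 nM biotin-H3K9 peptide and 20 µM SAM. Monomethyl-H3K9 detected by AlphaScreen using anti-H3K9me1 antibody.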
HP1b chromo inh: HTS for Inhibitors of HP1-beta Chromodomain Interactions with Methylated Histone Tails. Chromobox protein homolog 1 (Homo sapiens), P83916. AlphaScreen HP1-beta / biotin-H3K9me3 peptide binding. Potency, µM (series often up to 114 µM), hits mostly inhibitors. 390,000 tested, 0.56% active; further: nearly all actives have a fitted effect of over 70% in size
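HP1-beta protein (50 nM final) preincubated 30 min at room temperature with biotinylated H3(1-18)K9me3 peptide (50 nM) in PBS pH 7.4, 0.01% Tween-20, then compound added for 30 min. AlphaScreen streptavidin donor/nickel chelate acceptor beads (10 ug/mL final), 30 min dark, luminescence read.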
ALOX12 inh: Primary qHTS assay for inhibitors of human arachidonate 12S-lipoxygenase (ALOX12): Round 2; purified 12hLO, xylenol orange hydroperoxide absorbance; Potency, µM (top dose mostly 108 µM), usual class: inhibitors; 580,000 tested, 1.1% active
Target sequence (P18054 whole entry, looked up): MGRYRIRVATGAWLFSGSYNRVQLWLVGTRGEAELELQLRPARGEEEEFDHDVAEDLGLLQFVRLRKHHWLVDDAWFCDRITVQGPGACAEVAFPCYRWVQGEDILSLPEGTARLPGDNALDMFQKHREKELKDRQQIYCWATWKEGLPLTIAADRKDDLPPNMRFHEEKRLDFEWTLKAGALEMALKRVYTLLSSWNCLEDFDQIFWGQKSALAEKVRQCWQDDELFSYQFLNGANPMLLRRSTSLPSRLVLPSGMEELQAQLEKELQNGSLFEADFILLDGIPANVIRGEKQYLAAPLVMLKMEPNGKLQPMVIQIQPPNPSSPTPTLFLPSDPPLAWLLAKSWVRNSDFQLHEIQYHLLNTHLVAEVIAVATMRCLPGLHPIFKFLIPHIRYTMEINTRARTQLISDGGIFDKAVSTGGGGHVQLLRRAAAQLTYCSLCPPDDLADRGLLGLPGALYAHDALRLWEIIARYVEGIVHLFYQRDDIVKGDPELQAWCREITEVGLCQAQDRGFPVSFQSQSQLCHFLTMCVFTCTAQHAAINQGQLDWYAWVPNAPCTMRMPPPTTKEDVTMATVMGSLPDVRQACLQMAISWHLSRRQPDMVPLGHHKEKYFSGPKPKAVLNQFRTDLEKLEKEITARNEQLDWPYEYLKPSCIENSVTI
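Hydroperoxide product was detected by ferrous iron/xylenol orange as the 573 to 405 nm absorbance ratio. Arachidonic acid at 40 uM (final) was turned over for 30 min at room temperature by 150 nM human 12hLO, pH 7.0 Hepes buffer, after 15 min compound preincubation.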
Sfp inh: qHTS Assay for Inhibitors of Bacillus subtilis Sfp phosphopantetheinyl transferase (PPTase); 4'-phosphopantetheinyl transferase ffp (Bacillus subtilis), Q9F4F7; Biochemical Sfp PPTase activity, qHTS; Potency, µM, hits mostly inhibitors; 310,000 tested, 3.5% active;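 further: the enzyme is Sfp with the accession as filed and its product quenches rhodamine fluorescence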
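Reaction rates are the 30-min fluorescence difference (ex 525, em 598 nm) in wells containing 15 nM Sfp, 5 uM rhodamine-CoA and 12.5 uM BHQ-2-YbbR at pH 7.6 with 10 mM MgCl2.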
BAZ2B inh: qHTS Assay for Inhibitors of BAZ2B; 360,000 tested, 4.4% active; Potency, µM (top dose mostly 114 µM), usual class: inhibitors; AlphaScreen BAZ2B-H3K14Ac peptide displacement; further: nearly all actives have a fitted effect of over 60% in size
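Compounds, titrated to a top concentration of 110 uM, were incubated 30 min at room temperature with preformed BAZ2B/acetyl-K14 H3 peptide complex (50 nM each). Proximity signal was measured by AlphaScreen after 20 min with beads.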
JMJD2A Tudor: qHTS Assay for Inhibitors of JMJD2A-Tudor Domain. Potency, µM (highest dose often 114 µM), hits mostly inhibitors. AID 504339, 2011. AlphaScreen JMJD2A-Tudor / H3K4me3 peptide binding. 390,000 tested, 4.4% active; further: nearly all actives have a fitted effect of over 50% in size
Numbers stand for hits; . = inactive; ? = inconclusive; / = no result shown; ! = a repeat was not active; [ ] = dose if it differs, or a comment. The call rests on the fitted dose curve; in most records, active means well fitted curve in the direction sought with a large enough effect; inconclusive means small, poorly fitted or top-dose-only effect, or another doubt; inactive means no such curve, though single readings can be large; an effect the other way counts as inactive or inconclusive.

SMILES | G9a inh | HP1b chromo inh | ALOX12 inh | Sfp inh | BAZ2B inh | JMJD2A Tudor
Fc1ccc(-c2nnc(SCc3ncc(-c4ccccc4)o3)o2)cc1 | / | / | . | / | / | /
CCOC(=O)c1cc2cc(NC(=O)c3ccc4c(c3)NC(=O)CS4)ccc2s1 | / | / | . | / | / | /
OC(COc1ccccc1)CN1CCCC1 (centres undefined) | . | . | ? | . | 79µM | 56µM
CC(C)c1ccc(NC2CCCN(C(=O)c3ccoc3)C2)cc1 (centres undefined) | 44.7µM | . | . | . | ? | ?
COc1ccccc1CNC(=O)COC(=O)c1cc(-c2ccco2)nc2ccccc12 | 13µM | ? | ? | ? | 40µM | 20µM
CCN(CC)S(=O)(=O)c1cc(-c2nn(C)c(=O)c3ccccc23)ccc1C | ? | . | . | . | 50µM | ?
C=C1c2c(Cl)ccc(O)c2C(O)=C2C(=O)[C@@]3(O)C(O)=C(C(N)=O)C(=O)[C@@H](N(C)C)[C@@H]3[C@@H](O)[C@H]12 | 11µM | / | / | . | / | /
O=C(O)CCn1c(-c2ccccn2)nc2ccccc21 | / | . | . | . | . | 22.4µM
CCN(Cc1cccc(F)c1)C(=O)C1CCCO1 (centres undefined) | / | / | . | / | / | /
CN(C)c1ccc(S(=O)(=O)NCC(=O)OCC(=O)Nc2cccc(Cl)c2)cc1[N+](=O)[O-] | 56µM | . | . | . | ? | ?
O=c1[nH]c(-c2ccccn2)nc2sc(-c3ccccc3)cc12 | 8.9µM | . | . | 4µM | 45µM | ?
COc1ccc(CC(=O)N2CC(CO)C3(CCNCC3)C2)cc1OC (centres undefined) | / | / | . | / | / | /
CCOC(=O)c1ccc(NC(C)=O)o1 | / | / | . | / | / | /
CC(C)c1ccc(-c2csc(NC(=O)Cn3cnc4c3c(=O)n(C)c(=O)n4C)n2)cc1 | / | / | . | / | / | /
Cc1ccc(O)c(N)c1 | .[0.501 µM] | . | / | / | . | .
COc1ccc(NC(=O)CN2C(=O)c3ccccc3S2(=O)=O)cc1S(=O)(=O)N1CCOCC1 | 50µM | . | . | / | . | .
c1coc(CN2CCc3c(sc4ncnc(N5CCOCC5)c34)C2)c1 | / | / | . | / | / | /
COC(=O)C1=C(C)NC(C)=C(C(=O)OC)C1c1ccc(-c2cc(Cl)ccc2Cl)o1 | 18µM | . | ? | ? | . | .
CC(=O)Nc1ccc(NC(=O)c2nc(S(=O)(=O)Cc3cccc(C)c3)ncc2Cl)cc1 | 44.7µM | . | . | . | . | .
CCNc1nc(SCC(=O)Nc2ccccc2)nc(N2CCOCC2)n1 | . | . | . | . | . | .
Cc1cc(-c2csc(Nc3ccc(O)cc3)n2)ccc1F | / | / | 35µM | / | / | /
COc1ccc(C2=C(N3CCN(c4cccc(C)c4)C(C)C3)c3ccccc3C2=O)cc1 (centres undefined) | 5.01µM | ? | ? | / | 4.47µM | 7.08µM
Cc1oc(-c2cccs2)nc1C(=O)N1CCC(NC(=O)C2CC2)CC1 | / | / | . | / | / | /
CCC(C)(C)C(=O)Nc1nc2c(s1)C(=O)CC(C)(C)C2 | / | / | . | / | / | /
CC(=O)Nc1ccc(-c2csc(NCc3ccco3)n2)cc1 | 10µM | . | ? | . | . | ?
SMILES | G9a inh | HP1b chromo inh | ALOX12 inh | Sfp inh | BAZ2B inh | JMJD2A Tudor
Cc1cccc(-c2ccc3c(c2)C(=O)N2CC[C@H](NC(=O)c4cnccn4)C[C@H]2C(=O)N3)c1C | / | / | . | / | / | /
COc1ccc(OC)c(C2CC(=O)NC(SC)=C2C#N)c1 (centres undefined) | ? | . | . | . | . | .
CCN(CC)c1ccc(/C=N/N2CCN(c3ccccn3)CC2)cc1 | 56.2µM | . | . | . | . | .
Cc1oc(-c2ccccc2F)nc1Cn1c(SCc2ccccc2F)nc2ccncc21 | 13µM | . | . | / | ? | ?
O=C(O)c1csc(-c2ccccc2)n1 | ? | . | . | . | . | .[11.4 µM]
C/C(=C\C(=O)c1ccc(F)cc1)Nc1ccc(N2CCOCC2)cc1 | 40µM | . | . | . | . | ?
Fc1c(F)c(F)c(/C=N/NC(=S)Nc2cccnc2)c(F)c1F | .[12.7 µM] | . | . | . | . | .
Cc1ccc(C(=O)NC(=S)NCC2CCCO2)cc1 (centres undefined) | . | . | . | . | . | .
CC(C)CC(NC(=O)c1cccc(N(C)C)c1)c1ccccc1 (centres undefined) | / | / | . | / | / | /
CCCc1nnc(NC(=O)CN2CCN(C)CC2)s1 | ? | . | ? | . | 79µM | .
CN1C(=O)C2(CCN(C(=O)c3ccnn3C)CC2)c2ccccc21 | / | / | . | / | / | /
COCCN(C(=O)CSc1nnc(C)n1Cc1ccccc1)c1c(N)n(CC(C)C)c(=O)[nH]c1=O | . | . | . | . | . | 79.4µM
O=C(COC(=O)c1cc(-c2ccco2)nc2ccccc12)NCc1ccc2c(c1)OCO2 | 13µM | . | ? | . | . | .
Cc1cc(-c2cccnc2)c(C#N)c(SCc2cccc(F)c2)n1 | 39.8µM | . | . | 79.4µM | . | .
CCCCn1c(=O)[nH]c(=O)c2c1nc(-c1ccc(-c3ccccc3)cc1)n2C | 39.8µM | . | . | . | . | .
O=C(O)/C=C/C(=O)Nc1ccc2c(c1)C(=O)c1ccccc1C2=O | 44.7µM | . | . | . | ? | .
COc1cccc(CN2CCCC(c3nc(C(C)C)no3)CCNC(=O)CC2)c1 (centres undefined) | / | / | . | / | / | /
Cc1cc(C)c(S(=O)(=O)c2ccccc2)c(OC(=O)c2ccc(Cl)cc2Cl)n1 | . | . | / | . | 56.2µM | .
CCN(CC)S(=O)(=O)c1ccc2c(c1)nc(SCn1nnc3ccccc3c1=O)n2CC | 44.7µM | . | . | . | . | .
COc1cccc(/C=C/c2nc(C#N)c(N(C)C)o2)c1 | / | / | . | / | / | /
CCOc1ccc(NC(=O)CN2C(=O)/C(=C3\SC(=S)N(C4CCS(=O)(=O)C4)C3=O)c3ccccc32)cc1 (centres undefined) | ? | . | . | 56.2µM | . | .
COCc1ccc(CN2CCCC(C(=O)Nc3cccc(-n4cccn4)c3)C2)o1 (centres undefined) | / | / | . | / | / | /
COc1nc(NCCc2ccc(OC)c(OC)c2)nc(NC(C)(C)CO)n1 | . | . | . | . | . | .
C(=C\c1ccc2ccccc2n1)/c1ccccc1 | . | . | . | ? | . | .
CC1CCCC(C)N1C(=O)Cn1cc(/C=C2/C(=O)Nc3ccccc32)c2ccccc21 (centres undefined) | 10µM | ? | / | . | ? | ?
CCc1ccc(-c2cn(C3CCCCC3)c(=S)[nH]2)cc1 | ? | ? | 20µM | . | 18µM | 28µM
C[C@H]1c2cccc(O)c2C(O)=C2C(=O)[C@]3(O)C(O)=C(C(N)=O)C(=O)[C@@H](N(C)C)[C@@H]3[C@@H](O)[C@@H]21 | 2.7µM! | . | ? | . | 8.9µM | 13µM
CC(C)CNC(=O)c1coc(COc2ccc3c(c2)C(c2cccc(F)c2)N(C(=O)C2CC2)CC3)n1 (centres undefined) | / | / | . | / | / | /
Cc1[nH][nH]c(=O)c1C(c1ccc(-c2cccc(Cl)c2)o1)c1c(C)[nH][nH]c1=O | / | ? | / | 45µM | 40µM | 45µM
O=C(CCN1CCN(CCO)CC1)Nc1ccc(C2CCCC2)cc1 | ? | . | 45µM | . | ? | .

Screening data: PubChem, National Center for Advancing Translational Sciences (NCATS)
